About 79,000 compounds went through this panel and 15% of them were active in at least one assay; those are over-represented in the sample as a whole. Values without a mark were called inactive. Active and inactive are the calls of the source. Rule as the data show it: active = growth inhibition above about 70%; inactive = the rest.

The nature of assay [1]: NCI Yeast Anticancer Drug Screen. Data for the rad50 strain (AID 155).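 Also: 0% = growth of vehicle-only cultures of the same strain.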 The note with it: S. cerevisiae rad50 strain growth inhibition; at 50.0 µM; hits give high values. The essentials: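 Inhibition values express reduced yeast growth in compound-treated cultures relative to vehicle-treated controls.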
Assay [2] can be described thus: NCI Yeast Anticancer Drug Screen. Data for the mec2-1 strain (AID 157). The note with it: S. cerevisiae mec2-1 strain, at 50.0 µM, hits give high values. The gist of the method: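 Strain: mec2-1 (DNA repair/cell cycle alteration). Compound exposure, then growth measured; inhibition expressed relative to vehicle.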
Assay [3] in a line: NCI Yeast Anticancer Drug Screen. Data for the sgs1 mgt1 strain (AID 161).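 Also: 0% = growth of cultures given vehicle only.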 The note with it: S. cerevisiae sgs1 mgt1 strain, at 50.0 µM, hits give high values. The essentials: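 Inhibition of yeast growth, normalised to vehicle-treated controls, is reported for a strain bearing genetic alterations in DNA damage repair.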
A short description of assay [4]: NCI Yeast Anticancer Drug Screen. Data for the cln2 rad14 strain (AID 165).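 Also: 0% = growth equal to vehicle treated cultures.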 The note with it: S. cerevisiae cln2 rad14 strain, at 50.0 µM, hits give high values. The gist of the method: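 Compounds are applied to the cln2 rad14 yeast strain, and growth is then compared with that of vehicle-treated cultures to give inhibition.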
Assay [5] is described as follows: NCI Yeast Anticancer Drug Screen. Data for the bub3 strain (AID 167). The note with it: S. cerevisiae bub3 mutant strain, at 50.0 µM, hits give high values. The essentials: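 Steps: expose the mutant yeast strain to compound; grow alongside vehicle-treated cultures; measure growth; express inhibition against the vehicle cultures.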
Assay [6] in a line: NCI Yeast Anticancer Drug Screen. Data for the mlh1 rad18 strain (AID 175). The note with it: S. cerevisiae mlh1 rad18 strain growth inhibition; at 50.0 µM; hits give high values. The gist of the method: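 Read-out is yeast growth inhibition, calculated against vehicle-only controls. The compound was applied to a strain engineered with DNA damage repair alterations.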

As to `O=C1C=C(c2ccccc2)C(O)(c2ccccc2)C1` (stereo unspecified), the growth inhibition is 15.1% in assay [1]; 6.85% in assay [2]; 6.75% in assay [3]; 5.1% in assay [4]; 11.4% in assay [5]; 6.15% in assay [6].

For the compound `COC1C(=O)CCC2(CO2)C1(O)C1(C)OC1CCC(C)C` (stereo unspecified), the growth inhibition is -27.1% in assay [1]; -42.4% in assay [2]; -18.5% in assay [3]; -3.85% in assay [4]; -16.1% in assay [5]; -4.55% in assay [6].

Take `Cc1c(Cl)cccc1NC(=S)NC(=O)c1ccccc1`: the growth inhibition in assay [1] was 23.7%; in assay [2] it was 28.2%; in assay [3], 14.8%; in assay [4], 0.4%; in assay [5], 35.4%; in assay [6], 18.1%.

On to `NC(=O)NCCO`, for which the growth inhibition in assay [1] is -17.5%; in assay [2], 4.1%; in assay [3], 13.8%; in assay [4], -18.6%; in assay [5], -6.05%; in assay [6], 13.3%.

Turning to `CC(=O)N=c1ccc2nc3c(cc(N)c4ccccc43)oc-2c1`, the growth inhibition in assay [1] is 25.4%; in assay [2], 13.2%; in assay [3], 27.6%; in assay [4], 20.9%; in assay [5] it was 40.5%; in assay [6], 33.8%.

Turning to `O=C1NCC2CCCC1C2` (stereo unspecified), the growth inhibition is 6.5% in assay [1]; -8.15% in assay [2]; -9.3% in assay [3]; -40.9% in assay [4]; -13.4% in assay [5]; 1.7% in assay [6].

Consider `CN(C)c1ncnc2c1cnn2C`, for which the growth inhibition in assay [1] was -9.55%; in assay [2], -0.6%; in assay [3], 9.3%; in assay [4], -13.6%; in assay [5] it was -0.7%; in assay [6] it was 2.65%.

`Cc1[nH]nc(C(N)=O)c1[N+](=O)[O-]`: the growth inhibition was -0.75% in assay [1]; 4.95% in assay [2]; 20.2% in assay [3]; -36.8% in assay [4]; -6.7% in assay [5]; 0.35% in assay [6].

For the compound `N=C(N)c1nn(C2OC(CO)C(O)C2O)c2nc[nH]c(=O)c12` (stereo unspecified), the growth inhibition in assay [1] is 0.75%; in assay [2] it was -9.5%; in assay [3], 10.2%; in assay [4], 17.6%; in assay [5], 5.7%; in assay [6], 27.1%.

Turning to `COc1cccc2c1Cc1ccccc1-2`, the growth inhibition in assay [1] was 50.3%; in assay [2], -3.6%; in assay [3], 13.3%; in assay [4] it was 12.8%; in assay [5], 43.1%; in assay [6] it was 24.4%.

In the case of `CCOC(=O)CNC(=O)Sc1ccc(C(C)(C)C)cc1`, the growth inhibition in assay [1] was 88.2% (active); in assay [2], 88.2% (active); in assay [3], 84.2% (active); in assay [4], 70.2% (active); in assay [5], 76.7% (active); in assay [6], 61.8%.

`Cc1cc(CO)c(O)c(CO)c1`: the growth inhibition in assay [1] is 8.15%; in assay [2], -10.4%; in assay [3], 0.1%; in assay [4], -5.05%; in assay [5] it was -10.5%; in assay [6], 0.85%.

`CNc1ccccc1C(=O)N/N=C/C=C/c1ccccc1`: the growth inhibition in assay [1] was 31.6%; in assay [2], 0.35%; in assay [3], 31.1%; in assay [4] it was 2.65%; in assay [5], 5.3%; in assay [6] it was 14.5%.

With `CCOC(=O)c1ccc(NC(=O)Nc2nccs2)cc1`, the growth inhibition in assay [1] was -2.95%; in assay [2], -10.8%; in assay [3], 29.4%; in assay [4], 11.2%; in assay [5] it was -12.4%; in assay [6], 6.1%.

For `O=[n+]1ccn([O-])c2ccccc21`, the growth inhibition in assay [1] was 11.3%; in assay [2], 8.45%; in assay [3] it was 9.05%; in assay [4] it was -52.2%; in assay [5], -8.1%; in assay [6] it was 20.6%.

For the compound `C=CC(C)C(C)(C)O` (stereo unspecified), the growth inhibition in assay [1] was -3.2%; in assay [2] it was -43.5%; in assay [3], -1%; in assay [4], 4.25%; in assay [5], -13.5%; in assay [6], -2.4%.

With `CC(=O)OC/C(C)=C\CC(C)COC(C)=O` (stereo unspecified), the growth inhibition in assay [1] was -9.25%; in assay [2] it was 3.35%; in assay [3], 14.4%; in assay [4], 2.4%; in assay [5] it was -18.6%; in assay [6], -0.75%.

`COC1OC(C(COC(C)=O)OC(C)=O)C(OC(C)=O)C(OC(C)=O)C1OC(C)=O` (stereo unspecified): the growth inhibition in assay [1] is 13.8%; in assay [2], 1.75%; in assay [3], 4.35%; in assay [4], -46.5%; in assay [5], 52.2%; in assay [6] it was -14.8%.

As to `ClCc1cccc2c(CCl)cccc12`, the growth inhibition in assay [1] is 59.6%; in assay [2], -6.25%; in assay [3], 0.9%; in assay [4], 33%; in assay [5] it was -14.7%; in assay [6] it was 12.4%.

On to `Cc1ccc(C)c(CCO)c1`, for which the growth inhibition in assay [1] was -22.1%; in assay [2] it was -38.5%; in assay [3], -30.5%; in assay [4] it was -2.9%; in assay [5], -21.4%; in assay [6], -7.3%.

For `O=C(Oc1ccccc1Cl)c1ccc(Cl)cc1Cl`, the growth inhibition was 2.2% in assay [1]; 33.4% in assay [2]; 24.9% in assay [3]; -49.4% in assay [4]; 43.2% in assay [5]; 48.3% in assay [6].

These data come from PubChem BioAssay (NCI).
